This is an account of results in PubChem BioAssay (NCI).

This is part of a sample that, as a whole, favours compounds with a hit. Of some 79,000 tested, about 15% had one in any assay. A number with no mark means an inactive call. Cut-off read from the data, not from the text of the source: active = growth inhibition above about 70%; inactive = the rest.

The nature of this assay: NCI Yeast Anticancer Drug Screen. Data for the bub3 strain (AID 167). The settings on record: S. cerevisiae bub3 mutant strain, at 50.0 µM, hits give high values. The essentials: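 Yeast carrying a defined mutation is treated with each compound, and growth is compared with that of vehicle-exposed cells to give inhibition.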
Take `Oc1ccc2nccnc2c1`: the growth inhibition is 3.6%.

Take `CCC1(COC(NC(=O)c2ccccc2)(C(F)(F)F)C(F)(F)F)COC1`: the growth inhibition was -24.2%.

As to `CCOC(=O)CC1(O)Oc2cc3c(cc2C(c2cc(OC)c(OC)c(OC)c2)C1C(=O)OCC)OCO3` (stereo not given), the growth inhibition is -1.45%.

Take `CC(=O)/C(C)=C\C1C(C)=CCCC1(C)C` (stereo not given): the growth inhibition is -14.8%.

As to `C1=CC2CCC1C1CSCC21` (stereo not given), the growth inhibition was -3.45%.

As for `Nc1nc2ncc(=O)[nH]c2c(=O)[nH]1`, the growth inhibition was 20.3%.

As for `COc1ccc2c(c1)OC(OC)(c1ccc(OC)c(OC)c1)C(O)(OC)C2=O` (stereo not given), the growth inhibition was 11.8%.

As for `COC(=O)C1C(C)C1c1ccc2c(c1)OCO2` (stereo not given), the growth inhibition was -0.7%.

Regarding `CSc1nc2c(cnn2C)c(=O)[nH]1`, the growth inhibition is 10.5%.

For the compound `O=C(Nc1ccc(F)cc1)Nc1ccc(I)cc1`, the growth inhibition is 17.2%.

Consider `CN(C)c1ccc(/C=N/N=C2\C(=O)Nc3c(Cl)cc(Cl)cc32)cc1`, for which the growth inhibition is 43.5%.

Take `O=C(Nc1cc(-c2ccccc2)nn1-c1ccccc1)c1ccc(Cl)cc1`: the growth inhibition is -29.1%.

Turning to `O=C(O)c1cnc2cc3c(cc2c1Nc1cccc(Cl)c1)OCO3`, the growth inhibition is -8.6%.

Regarding `O=C(NCCN1CCOCC1)c1ccc(C(=O)NCCN2CCOCC2)cc1`, the growth inhibition is 1.6%.

With `OCC1NC(COC2OC(CO)C(O)C(O)C2O)C(O)C(O)C1O` (stereo not given), the growth inhibition was -0.25%.

For the compound `CC(C)Sc1nc(NC(=O)N(C)N=O)cc(=O)[nH]1`, the growth inhibition was -9.95%.

With `S=C(S)NCCCn1ccnc1`, the growth inhibition was -30.7%.

With `C=Cc1ccc(C[n+]2cccc(C(N)=O)c2)cc1`, the growth inhibition is 17.2%.

With `NC1=C(O)/C(=N/NS(=O)(=O)c2ccccc2)C(c2cccc(Cl)c2)O1` (stereo not given), the growth inhibition was 11.7%.

For the compound `O=C1O/C(=C(\Br)c2cccc3ccccc23)c2ccccc21`, the growth inhibition is -27.6%.

Turning to `O=C1c2cccc3cccc(c23)C(=O)N1C(Cc1ccccc1)c1ccccc1` (stereo not given), the growth inhibition is -37.8%.

In the case of `CC(=O)Nc1ccc(/C=C/C(=O)c2sc(-c3cccnc3)nc2C)cc1`, the growth inhibition is 17.5%.

On to `O=S(=O)(c1ccc(Br)cc1)N1CCN(S(=O)(=O)c2ccc(Br)cc2)CC1`, for which the growth inhibition is -23.4%.

On to `Cc1nc2nc[nH]n2c1N=Nc1ccccc1`, for which the growth inhibition was 7.5%.

On to `CCOc1ccc(C(C)(CC)c2cc3c(cc2OC)OCO3)cc1` (stereo not given), for which the growth inhibition was -20.1%.

Turning to `O=C1C(O)=C(Br)C(=O)C(O)=C1Br`, the growth inhibition was 15.4%.

Take `CCOC(=O)C(CC(c1ccc2c(c1)OCO2)C(C(=O)N(C(C)C)C(C)C)[N+](=O)[O-])C(=O)OCC` (stereo not given): the growth inhibition is 11.8%.

Regarding `OC(CBr)c1cc(-c2ccccc2)nc2c(Cl)cc(Cl)cc12` (stereo not given), the growth inhibition was 11.8%.

With `COC1CC(NC(C)=O)C2OC(c3ccccc3)OCC2O1` (stereo not given), the growth inhibition was -3.45%.

Take `COc1cc2c(c(OC)c1OC)-c1ccc(OC)c(=O)cc1C(NC(=O)CCCCCNc1ccc(N=[N+]=[N-])cc1[N+](=O)[O-])CC2` (stereo not given): the growth inhibition was 12.8%.

Take `CC1(C)N=C(N)N=C(N)N1c1ccc(CCCCc2ccccc2)cc1`: the growth inhibition is 50%.

Take `Cn1c(=O)c(C(=O)NC23CC4CC(CC(C4)C2)C3)c(O)c2ccccc21`: the growth inhibition is -53%.

Consider `NC(=O)C1CCCCC1C(=O)O` (stereo not given), for which the growth inhibition is 4.6%.

On to `Cc1ccncc1.[O]=[Ge].[O]=[Ge].[O]=[Ge].[O]=[Ge].[O]=[Ge].[O]=[Ge][OH].[O]=[Ge][OH]`, for which the growth inhibition was -24.8%.

With `CCCCCCCCCCCCSC(=O)CCC(=O)O`, the growth inhibition is 1.85%.

On to `CS(=O)(=O)OCC(CCl)(CCl)CCl`, for which the growth inhibition was -3.45%.

Turning to `Oc1ccc(Br)cc1C(=S)N1CCOCC1`, the growth inhibition was -10.1%.

As to `CCCCCCCCCCC(C(=O)O)C1(C(=O)O)CCC(=O)O1` (stereo not given), the growth inhibition is -9.4%.

Take `COc1ccc(C=O)c(C(=O)O)c1OC`: the growth inhibition is -20.2%.

As for `c1ccc(CCC2OCC(c3ccccc3)O2)cc1` (stereo not given), the growth inhibition was 58.8%.
